D1 potentiator: enhances dopamine response at the human D1 receptor; HEK293 TREx D1 cells, calcium flux, dopamine EC20 potentiation; potentiation, % at 10 µM; 0.036% of 360,000 active; AID 504651; in the data active = potentiation above about 30%
Target sequence (P21728 whole entry, looked up): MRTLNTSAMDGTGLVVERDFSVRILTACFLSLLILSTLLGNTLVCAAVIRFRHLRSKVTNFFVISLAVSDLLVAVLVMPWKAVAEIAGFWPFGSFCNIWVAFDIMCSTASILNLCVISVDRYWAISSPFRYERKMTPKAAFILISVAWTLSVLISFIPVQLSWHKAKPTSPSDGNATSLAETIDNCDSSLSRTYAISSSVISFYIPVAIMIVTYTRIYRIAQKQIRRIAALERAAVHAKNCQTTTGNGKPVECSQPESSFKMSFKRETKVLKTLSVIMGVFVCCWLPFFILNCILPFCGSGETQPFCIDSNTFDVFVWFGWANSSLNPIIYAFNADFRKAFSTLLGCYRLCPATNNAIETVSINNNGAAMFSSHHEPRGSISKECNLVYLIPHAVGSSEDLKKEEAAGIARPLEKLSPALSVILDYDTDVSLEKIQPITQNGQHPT
TRHR agonist: TRH receptor (human) agonism. P34981. TRHR cells, calcium flux fluo-8, FDSS agonist mode. activation, % at 2 µM. 0.18% of 360,000 active
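Steps: seed TRHR cells overnight; add fluo-8 no-wash Ca dye, RT 30 min–1.5 h; record 10 s baseline; pin-transfer compounds; monitor fluorescence 1 cycle/s for the agonist window. Calcium increases flag candidate agonists.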
D1 antag: blocks dopamine activation of the human D1 receptor | P21728 | HEK293 TREx D1 cells, calcium flux, dopamine EC80; stronger effect = lower value | activity change, negative = inhibition, % at 10 µM | 3.2% of 360,000 active | AID 504652; in the data active = activity change below about -30%
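Kinetic fluorescence of a calcium dye serves as the read-out. D1-expressing Hek293 Trex cells, induced overnight at 30 C, are exposed to compound for 180 s before an EC80 dopamine addition, then read 180 s further.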
TRHR PAM: allosteric enhancers of human TRH receptor; AID 493056; P34981; enhancement, % at 2 µM; 0.66% of 360,000 active; TRHR cells, fluo-8 calcium fluorescence, EC20 TRH enhancement; in the data active = enhancement above about 30%
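TRHR-expressing cells loaded with fluo-8 calcium dye were read kinetically (ex 480/em 530) during compound addition, then stimulated with an EC20 of TRH (10 nM final). Enhancement of the Gq-mediated intracellular calcium response was scored.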
D1 agonist: activates the human D1 dopamine receptor. P21728. HEK293 T-REx D1 cells, calcium flux, agonist mode. activation, % at 2 µM. 1% of 360,000 active
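Agonism was scored from calcium flux recorded over 180 s (1 read/s) after pintool compound addition, following a 10-cycle baseline. Cells were inducible force-coupled HEK293 TREx D1, plated overnight at 30 C and loaded with no-wash calcium dye.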
Large screens that a line does not name were inactive. Compounds with a hit are over-represented: about 4.7% of the library has one in this group of screens. Rule as the data show it, unless noted: active = activation above about 30%; inactive = the rest.

O=C(COc1ccc(Br)cc1)Nc1ccncc1	none
O=C(c1ccccc1)c1ccc(OCC(O)CNCc2ccc(F)cc2)cc1 (stereo not drawn)	D1 agonist 52
S=C(Nc1ccccc1)N1CCN(c2ccccn2)CC1	none
Brc1c(CSc2nc3ccccc3s2)nc2ncccn12	none
CCOc1ccc(CNCCSc2nnnn2C)cc1OC	none
CC(C)N=C(NC#N)SCc1ccccc1F	D1 antag -49
NC(=O)C1CCN(c2nc(C3CC3)nc3c2nnn3Cc2ccccc2)CC1	TRHR PAM 30
O=C(Nc1ccc(S(=O)(=O)N2CCC(c3nc4ccccc4s3)CC2)cc1)c1ccccc1	none
CCOc1ccc(C(=O)NCC(=O)N2CCC3CCCCC3C2)cc1OCC (stereo not drawn)	none
COc1cc(/C=C2/C(=N)N3N=C(C(C)C)SC3=NC2=O)ccc1OS(=O)(=O)c1ccccc1	D1 antag -31
O=C(CCN1CCN(C(c2ccccc2)c2ccccc2)CC1)N/N=C/c1ccc(O)cc1	D1 antag -72
CCOC(=O)c1scc(-c2ccccc2)c1S(=O)(=O)Nc1ccc(N(C)C)cc1	TRHR PAM 53
COc1ccc(Br)cc1CNC(=O)CCc1cn(Cc2ccc(C)cc2)c2ccccc12	none
CCCCOc1ccc(C(=O)Nc2cccc(C)n2)cc1	none
CC(C)Cn1c(N)c(C(=O)COC(=O)C2CCCCC2)c(=O)n(C)c1=O	D1 antag -37.7
S=C(Nc1cccnc1)NC1CC2CCC1C2 (stereo not drawn)	D1 antag -34
O=C(/C=C\c1ccccc1)NC1CC(=O)N(c2ccccc2)C1 (stereo not drawn)	none (no result: D1 antag)
Cc1nc(N(CCO)C2CCCCC2)c2nnn(Cc3ccccc3)c2n1	none
COCCn1cnc2c1c(=O)n(CC(=O)NCC(F)(F)F)c(=O)n2Cc1ccccc1	none
Cc1nc(C)c(-c2ccc(SCC(=O)Nc3cccc(F)c3)nn2)s1	D1 antag -32
O=C(Nc1cccc([N+](=O)[O-])c1)Nc1cccc([N+](=O)[O-])c1	D1 antag -45, D1 agonist 37
Cc1cc(C)nc(/N=C2\NC(=O)CC(C(=O)O)N2c2ccc(Cl)cc2)n1 (stereo not drawn)	D1 antag -61.8
COc1ccc(C)cc1NC(=O)NNC(=O)C(C)Oc1ccc(F)cc1Cl (stereo not drawn)	none
Cc1cccc(-c2nc(C(N)=O)c3c(n2)n(-c2ccc4c(c2)OCO4)c(=O)n3C)c1	none
CCN(CC)CCNC(=O)c1ccc(NC(=O)c2ccc(S(=O)(=O)N3CCCCCC3)cc2)cc1	D1 antag -56.8
O=C(OCc1csc(-c2ccccc2)n1)C1=NN(c2ccccc2)C(=O)CC1	D1 antag -36
O=C(CN1CCC(NC(=O)c2ccccc2Cl)CC1)NCc1ccccc1	none
O=S(=O)(c1ccc(Br)cc1)N1CCCc2ccccc21	none
O=C(/C=C/c1cccc2ccccc12)c1ccncc1	none
S=C(NCc1ccccc1Cl)Nc1ccccc1Cl	none
COc1ccc(N2CCN(C(=O)CCS(=O)(=O)c3ccc4c(c3)CCN4C(=O)C3CC3)CC2)cc1	none
COc1ccc(CCNc2nc(-c3sc(N)nc3C)cs2)cc1OC	D1 antag -60.6
O=[N+]([O-])c1ccc(N2CCN(C(=S)Nc3ccc(F)cc3)CC2)cc1	D1 antag -34
Cc1ccc(-c2nnc(Nc3cccc(Br)c3)c3ccccc23)cc1S(=O)(=O)N1CCN(C)CC1	none
Cc1cc2oc(=O)cc(CN3CCCCC3)c2cc1C	none
CC(=O)c1cccc(Nc2c3c(nc4ccccc24)CCC3)c1	none
CCC(=O)c1ccc(OCC(=O)NC2CCCC2)cc1	none
Cc1ccc(-n2c(SCC(=O)Nc3cccc(Cl)c3)nc3n[nH]c(C)c3c2=N)cc1	none
Nc1c(C(=O)Nc2ccc(Cl)c(C(=O)O)c2)sc2nc3c(cc12)CCCC3	D1 antag -62
CCn1c(=O)c(CCC(=O)N2CCN(c3ccccn3)CC2)c(C)c2c(C)nn(-c3cccc(C)c3)c21	none
COc1cc(NC(=O)c2cc(OC)c(OC)c(OC)c2)ccc1NC(=O)c1cccs1	none
N#C/C(=C\c1ccc(N2CCOCC2)o1)C(=O)Nc1ccc(O)cc1	D1 agonist 41
CCOC(=O)c1c(C=O)c(C)n(Cc2ccc(C)cc2)c1C	D1 antag -56, D1 agonist 104
CC(=O)Nc1ccc(SCc2csc(C)n2)cc1	none
Cc1cc(C)cc(Oc2ccc(S(=O)(=O)N3CCN(C)CC3)cn2)c1	none
CCCCCn1c(=N)c(S(=O)(=O)c2ccccc2)cc2c(=O)n3cccc(C)c3nc21	none
COc1ccc(CCNCC(O)COc2cccc(C(C)=O)c2)cc1OC (stereo not drawn)	none
CCOC(=O)c1sc(=S)n(Cc2ccccc2)c1C	D1 antag -31
COc1cccc(NC(=O)N2CCC(n3nnc4ccccc43)CC2)c1	D1 antag -47
CCCc1cc(C(=O)Nc2ccc(C(=O)c3ccc(C)cc3)cc2)n(C)n1	D1 antag -35
COc1ccc(CCNC(=O)CSc2cc(=O)n(C)c3ccccc23)cc1OC	none
CC(C)(C)c1ccc(C(=O)NCCCN2CCN(CCCNC(=O)c3ccc(C(C)(C)C)cc3)CC2)cc1	D1 antag -30
COc1ccc(/C=c2\s/c(=C/C(=O)c3ccc(C)cc3)[nH]c2=O)c(OC)c1	TRHR agonist 54.4, D1 agonist 136.0
Cc1cc(NC(=O)c2cc(-c3cccs3)on2)no1	D1 antag -42
Cc1cccc2cc(C#N)c(SCC#N)nc12	D1 agonist 32
COc1cc(NC(=S)N2CCN(C(c3ccccc3)c3ccccc3)CC2)cc(OC)c1	D1 antag -32.4
C=CCN1C(=O)/C(=C/c2ccc(N(C)C)cc2)S/C1=N\c1nnc(CC)s1	TRHR agonist 53, D1 agonist 167
Cc1sc2ncn(CC(=O)NCC(=O)N(C)Cc3ccccc3)c(=O)c2c1C	none
COC(=O)c1[nH]c2cccc(OC)c2c1NC(=O)CCN1CCN(c2ccccc2F)CC1	D1 antag -57
O=C(CCCN1C(=O)c2ccccc2C1=O)N1CCN(c2ccccn2)CC1	none
Cc1cc2n(n1)C(c1sccc1C)Nc1c(C)cccc1-2 (stereo not drawn)	none
CCc1cccc(NC(=O)Cn2nc(-c3ccc(OC)cc3)ccc2=O)c1	none
CCc1sc(C(=O)NCCc2ccc(S(N)(=O)=O)cc2)cc1C	none
Cc1ccc(C(=O)Nc2cc(C(F)(F)F)ccc2-n2cncn2)o1	none
CCC(=O)N1CCc2cc(Br)cc(S(=O)(=O)Nc3ccccc3C(=O)OC)c21	none
COc1ccc(S(=O)(=O)NCc2ccccn2)cc1OC	none
COc1ccccc1N1C(=O)C2C(C(=O)c3ccccc3)=NN(c3ccccc3OC)C2C1=O (stereo not drawn)	D1 agonist 78

High-throughput results deposited in PubChem by National Center for Advancing Translational Sciences (NCATS).
